# PLK1 PBD block – PLK1 (human) polo-box domain binding inhibition; Potency, µM, usual class: inhibitors; AID 720504; Plk1 PBD binding of FITC phosphopeptide, fluorescence polarization; 360,000 compounds, 2.8% hits; P53350; also: series mostly up to about 57 µM; nearly all actives have a fitted effect of over 65% in size
# PI5P4Ka inh – PI5P4K alpha (human) kinase inhibition; P48426; PI5P4Kalpha enzyme, ADP-Glo luminescence, 60 min; active compounds read low; max response, %; 330,000 compounds, 1.2% hits; AID 652105; active = max response of -50% or lower; inconclusive = between -30% and -50%; inactive = -30% or higher; also: value at the top dose of about 77 µM
#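 ADP-Glo luminescence end-point after a 60 min room-temperature kinase reaction. PI5P4Kalpha and substrate in HEPES pH 7.4 buffer with EGTA, 0.1% CHAPS and 5% DMSO; ATP at 5 microM final.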
# HP1b binding inh – HP1-beta chromodomain-methylated histone interaction inhibition; 390,000 compounds, 0.56% hits; Potency, µM (top dose mostly 114 µM), most hits filed as inhibitors; P83916; AlphaScreen HP1-beta / biotin-H3K9me3 peptide binding; AID 540317; also: nearly all actives have a fitted effect of over 70% in size
#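 Compound inhibition of the preformed complex between 50 nM HP1-beta and 50 nM biotinylated H3K9me3 peptide was read by AlphaScreen. Buffer was PBS pH 7.4 with 0.01% Tween-20. Incubations ran 30 min at room temperature, with 10 ug/mL donor/acceptor beads.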
# JMJD2A Tudor inh – JMJD2A Tudor domain (human) inhibition; Potency, µM (titrated, usually from 114 µM), hits mostly inhibitors; AID 504339; 390,000 compounds, 4.4% hits; AlphaScreen JMJD2A-Tudor / H3K4me3 peptide binding; O75164; also: nearly all actives have a fitted effect of over 50% in size
# G9a block – G9a (human) methyltransferase inhibition; G9a H3K9 monomethylation, AlphaScreen, 2 h; 350,000 compounds, 8.8% hits; Q96KQ7; Potency, µM (highest dose often 102 µM), usual class: inhibitors; also: nearly all actives have a fitted effect of over 75% in size
#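 G9a (20 nM) preincubated 15 min RT with compounds, then 500 nM biotinylated H3K9 peptide and 20 uM SAM added; 2 h RT reaction. Monomethyl-H3K9 product detected by AlphaScreen with anti-H3K9me1 antibody, streptavidin donor and anti-rabbit IgG acceptor beads.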
# BAZ2B block – inhibitors of human BAZ2B bromodomain. Q9UIF8. AlphaScreen BAZ2B-H3K14Ac peptide displacement. Potency, µM (series often up to 114 µM), actives largely listed as inhibitors. 360,000 compounds, 4.4% hits. AID 504333; also: nearly all actives have a fitted effect of over 60% in size
#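 In this displacement format the biotinylated H3(5-23) peptide acetylated at Lys14 serves as ligand at 50 nM, with BAZ2B at 50 nM in PBS pH 7.4 containing 0.01% Tween-20. Donor and acceptor beads are 10 ug/mL final.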
# Hits are given with their value; 0 = inactive; ? = inconclusive; - = no result given; [ ] = dose if it differs, or a comment. An excerpt weighted towards active compounds, which were near 12% of everything screened. Unless noted, calls follow the shape of the dose curve; as a rule, active = well fitted curve in the direction sought with a large enough effect; inconclusive = small, poorly fitted or top-dose-only effect, or another doubt; inactive = no such curve, though single readings can be large; an effect the other way counts as inactive or inconclusive.
SMILES,PLK1 PBD block,PI5P4Ka inh,HP1b binding inh,JMJD2A Tudor inh,G9a block,BAZ2B block
N#CCCN1CCN(C(=S)c2ccc(-c3cc(Cl)ccc3Cl)o2)CC1,0,0,?,40µM,18µM,?
Cn1cc([N+](=O)[O-])c(C(=O)NC2CCCCCCC2)n1,-,-,-,-,0,0
COc1cc2nc(CN3CCC(Cc4ccccc4)CC3)[nH]c(=O)c2cc1OC,0,0,0,0,0,0
CC(C)Oc1ccc(Cn2c(-c3ccco3)n[nH]c2=S)cc1,0,0,0,40µM,0.71µM,0
Cc1cccc(OCCCCn2c(C3CC(=O)N(c4ccc(C)cc4C)C3)nc3ccccc32)c1 (stereo not drawn),-,-,0,?,?,?
CCCN1/C(=C(\C#N)C2=NS(=O)(=O)c3ccccc32)N(C)c2ccccc21,0,0,0,0,-,-
FC(F)(F)c1ccc(Cl)c(-n2c(Cc3cccs3)n[nH]c2=S)c1,0,0,0,?,-,?
COCc1ccccc1C1=CC(=O)C[C@H](c2ccc(F)cc2)C1,0,0,0,0,0[0.501 µM],0
CCOc1ccc(-c2nnc(-c3cccs3)o2)cc1OCC,19µM,0,0,?,0,0
CCOc1cc2[nH]c(=S)n(CCCN3CCOCC3)c(=O)c2cc1OCC,0,-,0,56µM,0[12.7 µM],0
O=S(=O)(c1ccc2[nH]c3c(c2c1)CCCC3)N1CCCCC1,0,0,0,0,-,25.1µM
CN(C)c1ccc(Nc2nc3ccccc3n3nnnc23)cc1,-,-,?,7.9µM,3.2µM,3.5µM
O=C(O)c1cccc2c1/C(=N/Nc1ccc([N+](=O)[O-])cc1[N+](=O)[O-])c1ccccc1-2,0,0,0,0,?,?
COC(=O)c1cccc(Nc2ncnc3sccc23)c1,0,0,0,0,35µM,-
Nc1ccc2nc(SCc3cccc(F)c3)sc2c1,0,0,0,0,45µM,-
CC(C)CCNC(=O)c1cc(-c2ccco2)nc2ccccc12,0,-,0,0,0[12.7 µM],0
O=C(NNc1cccc(Cl)n1)c1ccccc1CC[N+](=O)[O-],?,-78.1,0,22.4µM,0,0
S=C1NNC2(NN1)C1CC3CC(C1)CC2C3,0,0,0,?,8.9µM,0
CC(Sc1nnc(-c2ccco2)o1)C(=O)NCCC1=CCCCC1 (stereo not drawn),0,0,0,0,50µM,0
N#CCN(C(=O)CSc1nnc(C2CC2)n1C1CC1)c1ccccc1,0,0,-,-,-,-
N#Cc1c(/N=C/c2ccco2)oc(-c2ccccc2)c1-c1ccccc1,0,0,0,28µM,?,0
COc1ccc(C(=O)N2CCC3(CCCN(C(=O)Nc4cccc(C#N)c4)C3)CC2)cc1,-,-,-,-,0[12.7 µM],-
COC(=O)C1=C(C)N(CCc2ccc(OC)c(OC)c2)C(=O)/C1=C\N(C)C,?,0,0,0,45µM,0
NC(=O)c1cc(S(=O)(=O)NCC2CCC(C(=O)Nc3ccc(Cl)cc3)CC2)cs1 (stereo not drawn),-,-,0,0,0,0
COCC(=O)Nc1cc(Sc2ccccc2)ccc1N=C(NC(=O)OC)NC(=O)OC,-,-,-,-,0[12.7 µM],-
SMILES,PLK1 PBD block,PI5P4Ka inh,HP1b binding inh,JMJD2A Tudor inh,G9a block,BAZ2B block
NC(=O)C1CC(=O)N(c2ccc(OCc3ccc(Cl)cc3)cc2)C1 (stereo not drawn),6µM,0,0,?,0,0
CC(C)NS(=O)(=O)c1ccc(NCCCn2ccnc2)c([N+](=O)[O-])c1,?,0,0,0,0,?
C/C(=N\NC(=O)c1cccc([N+](=O)[O-])c1)c1ccco1,0,0,0,0,0,0
Cc1ccccc1N1CCN(C(=S)c2ccc(-c3cccc([N+](=O)[O-])c3)o2)CC1,?,0,0,?,13µM,-
CN(C)C(CNC(=O)c1ccc(NC(=O)c2cccs2)cc1)c1ccccc1 (stereo not drawn),0,0,0,0,0,0
CCCCN1C(=O)C(O)=C(C(C)=O)C1c1ccc(OC)cc1OC (stereo not drawn),0,0,0,50.1µM,?,50.1µM
CCOc1ccc(CNc2ccc(N3CCN(Cc4ccccc4)CC3)cc2)cc1,0,0,?,8.9µM,-,8.9µM
Cc1ccc2c(Cl)cc(Cl)c(OCC(=O)NCc3ccco3)c2n1,-,-,-,-,0[12.7 µM],40µM
CCCN(C(=O)Cn1c(=O)oc2cc(Cl)ccc21)c1ccc(C(C)C)cc1,-,-,0,0,?,0
CCC(Oc1ccccc1)C(=O)Nc1ccc(O)c(-c2nc3cc(C)ccc3o2)c1 (stereo not drawn),-,-,0,0,0,0
O=C(O)CS(=O)(=O)CC(=O)NCc1cccc(C(F)(F)F)c1,0,0,0,0,0,?
OC(COc1ccccc1F)CN1CCC(Cc2ccccc2)CC1 (stereo not drawn),0,0,0,0,-,0
COc1ccccc1OCc1nc(C#N)c(NCc2ccco2)o1,0,0,0,0,0[12.7 µM],?
Cc1ccc(S(=O)(=O)N2C[C@H]3C(=O)C[C@@H](c4ccccc4F)N(S(=O)(=O)c4ccc(C)cc4)[C@H]3C[C@H]2c2cccc3ccccc23)cc1,0,0,-,-,-,-
Cc1ccc(C)c(NC(=O)CN(C)C(=O)CSCc2c(C)noc2C)c1,0,0,0,0,32µM,0
COc1ccc(NC2c3ccccc3C(=O)N2Cc2ccccc2Cl)cc1OC (stereo not drawn),0,0,?,0[11.4 µM],50.1µM,?
CC(=O)CSc1nc(-c2ccccc2)[nH]c1S(=O)(=O)c1ccc(C)cc1,-,-,0,0,0,0
CC1CN(Cc2ccccn2)CCC1=O (stereo not drawn),0,0,0,0,7.9µM,0
Cc1nc(NC(=O)c2ccccc2)sc1-c1csc(Nc2ccc(Cl)cc2Cl)n1,-,-,-,-,25.1µM,50.1µM
COc1ccc(NC(=O)c2ccccc2SCc2ccccc2)cc1,0,0,-,-,-,-
O=C(NNC(=S)Nc1ccc(Cl)cc1)c1cccs1,0,0,0,0,25µM,0

# Screening data: PubChem, National Center for Advancing Translational Sciences (NCATS)
